Inconclusive results are not listed. Active and inactive are the calls of the source. Unless noted, calls come from the whole dose curve; as a rule, active = well fitted curve in the direction sought with a large enough effect in the repeat runs; inconclusive = weak or mixed curves; inactive = flat fitted curve, though single readings scatter.
Assays:
[1] = qHTS assay to test for compound auto fluorescence at 535 nm (green) in HEK293 cells (AID 720680)
[2] = qHTS assay to test for compound auto fluorescence at 460 nm (blue) in HEK293 cell free culture (AID 720681)
Procedure, shortened: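 Test compounds were pinned into cell-free culture medium (DMEM with 10% FBS) and fluorescence was read directly at Ex/Em 405/460 nm. Signals were expressed as fluorescence equivalents of triamterene, with DMSO vehicle as control.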

[3] = qHTS assay to test for compound auto fluorescence at 535 nm (green) in HEK293 cell free culture (AID 720682)
Procedure, shortened: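 Compounds were pin-transferred into cell-free DMEM with 10% FBS, and green fluorescence was read at excitation 485 nm and emission 535 nm. Intensities were expressed as fluorescein-equivalent values.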

[4] = qHTS assay to test for compound auto fluorescence at 590 nm (red) in HEK293 cell free culture (AID 720683)
Procedure, shortened: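 Tox21 10K library compounds were pinned into cell-free DMEM with 10% FBS and fluorescence was read at excitation 540 nm. Activity is expressed as Rose Bengal sodium equivalency.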

[5] = qHTS assay to test for compound auto fluorescence at 590 nm (red) in HepG2 cell free culture (AID 720684)
Procedure, shortened: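 Red fluorescence (540 nm excitation, 590 nm emission) was measured after compound transfer into cell-free MEM supplemented with 10% FBS. Values are equivalencies against Rose Bengal sodium.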

[6] = qHTS assay to test for compound auto fluorescence at 460 nm (blue) in HepG2 cell free culture (AID 720685)
Procedure, shortened: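 Compound (23 nL) or DMSO pinned into cell-free MEM with 10% FBS; blue fluorescence read at 405/460 nm excitation/emission, expressed as auto-fluorescence equivalency to triamterene.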

[7] = qHTS assay to test for compound auto fluorescence at 535 nm (green) in HepG2 cell free culture (AID 720686)
[8] = qHTS assay to test for compound auto fluorescence at 460 nm (blue) in HepG2 cells (AID 720687)
Procedure, shortened: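 Cells (2,000/well in MEM with 10% FBS) attached overnight at 37 C, then were exposed to compound or DMSO for 1 hr at 37 C, 5% CO2. Fluorescence read at Ex/Em 405/460 nm, expressed as triamterene-equivalent signal.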

[9] = target: Glucocorticoid receptor (Homo sapiens) (UniProt P04150); assay: qHTS assay to identify small molecule agonists of the glucocorticoid receptor (GR) signaling pathway (AID 720691; active = well fitted activation curve with a large enough effect in the signal ratio in the repeat runs, not every such curve was filed as active; the % refers to the signal ratio)
Sequence of Glucocorticoid receptor (Homo sapiens) (P04150 whole entry, looked up): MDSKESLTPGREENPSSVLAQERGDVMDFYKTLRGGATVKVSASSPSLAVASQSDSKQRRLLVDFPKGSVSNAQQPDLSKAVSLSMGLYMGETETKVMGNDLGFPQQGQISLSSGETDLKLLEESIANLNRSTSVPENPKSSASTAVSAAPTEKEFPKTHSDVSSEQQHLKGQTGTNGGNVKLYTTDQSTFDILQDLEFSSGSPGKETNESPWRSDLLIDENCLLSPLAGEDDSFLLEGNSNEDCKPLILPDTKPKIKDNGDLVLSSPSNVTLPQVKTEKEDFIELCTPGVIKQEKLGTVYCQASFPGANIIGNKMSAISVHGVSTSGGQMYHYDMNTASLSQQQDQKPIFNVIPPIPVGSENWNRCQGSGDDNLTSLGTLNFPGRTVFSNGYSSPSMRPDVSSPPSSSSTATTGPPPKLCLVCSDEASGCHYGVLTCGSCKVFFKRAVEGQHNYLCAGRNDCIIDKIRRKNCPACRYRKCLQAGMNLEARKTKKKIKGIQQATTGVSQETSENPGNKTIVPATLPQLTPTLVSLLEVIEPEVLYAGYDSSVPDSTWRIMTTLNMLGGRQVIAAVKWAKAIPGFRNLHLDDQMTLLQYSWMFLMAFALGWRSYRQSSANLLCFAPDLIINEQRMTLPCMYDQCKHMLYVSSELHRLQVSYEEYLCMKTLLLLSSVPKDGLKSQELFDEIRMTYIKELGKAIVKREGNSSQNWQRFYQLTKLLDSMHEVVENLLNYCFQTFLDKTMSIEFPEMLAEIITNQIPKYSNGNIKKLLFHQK
Procedure, shortened: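 Agonist mode in a HeLa line carrying a GRE-controlled beta-lactamase reporter. Compounds act for 18 h at 37 C before a 2 h room-temperature FRET substrate step and fluorescence reading.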

[10] = target: Glucocorticoid receptor (Homo sapiens) (UniProt P04150); assay: qHTS assay to identify small molecule antagonists of the glucocorticoid receptor (GR) signaling pathway (AID 720692; active = well fitted inhibition curve with a large enough effect in the signal ratio in the repeat runs, not every such curve was filed as active; the % refers to the signal ratio)
Procedure, shortened: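 Cells plated, rested 4 h at 37 C/5% CO2; compounds in DMSO pin-transferred; dexamethasone added to 5 nM final; 18 h at 37 C; B/G FRET substrate added, 2 h room temperature; fluorescence measured.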

Measured: Potency

CCCC1COC(Cn2cncn2)(c2ccc(Cl)cc2Cl)O1 (stereo unspecified)
inactive: [1] | [2] | [3] | [4] | [5] | [6] | [7] | [8] | [9] | [10]

CC(C)OC(=O)Nc1cccc(Cl)c1
inactive: [1] | [2] | [3] | [4] | [5] | [6] | [7] | [8]

NCC(O)c1ccc(O)cc1 (stereo unspecified)
inactive: [1] | [2] | [3] | [4] | [5] | [6] | [7] | [8]

CCCCOC(=O)c1ccccc1C(=O)OCCCC
inactive: [1] | [2] | [3] | [4] | [5] | [6] | [7] | [8] | [9]

O=NN1CCCC1
inactive: [1] | [2] | [3] | [4] | [5] | [6] | [7] | [8] | [9] | [10]

COC(=O)c1ccccc1C(=O)OC
inactive: [1] | [2] | [3] | [4] | [5] | [6] | [7] | [8] | [9] | [10]

CCCN(CCC)c1c([N+](=O)[O-])cc(C(F)(F)F)cc1[N+](=O)[O-]
inactive: [1] | [2] | [3] | [4] | [5] | [6] | [7] | [8]

C=CCO
inactive: [1] | [2] | [3] | [4] | [5] | [6] | [7] | [8] | [9] | [10]

Cc1ccc([N+](=O)[O-])cc1C
inactive: [1] | [2] | [3] | [4] | [5] | [6] | [7] | [8]

c1ccc2c(c1)oc1ccccc12
inactive: [1] | [2] | [3] | [4] | [5] | [6] | [7] | [8] | [9] | [10]

CN(C)N=O
inactive: [1] | [2] | [3] | [4] | [5] | [6] | [7] | [8] | [9] | [10]

ClCCBr
inactive: [1] | [2] | [3] | [4] | [5] | [6] | [7] | [8]

OC(O)C(Cl)(Cl)Cl
inactive: [1] | [2] | [3] | [4] | [5] | [6] | [7] | [8]

Clc1cccc(Cl)c1Cl
inactive: [1] | [2] | [3] | [4] | [5] | [6] | [7] | [8] | [9] | [10]

[O-][Cl+2]([O-])O
inactive: [1] | [2] | [3] | [4] | [5] | [6] | [7] | [8]

O=[N+]([O-])c1ccc([As](=O)(O)O)cc1
inactive: [1] | [2] | [3] | [4] | [5] | [6] | [7] | [8] | [9] | [10]

CCCCCCCCCl
inactive: [1] | [2] | [3] | [4] | [5] | [6] | [7] | [8] | [9] | [10]

Cn1cc(-c2ccccc2)c(=O)c(-c2cccc(C(F)(F)F)c2)c1
inactive: [1] | [2] | [3] | [4] | [5] | [6] | [7] | [8] | [9] | [10]

CCc1cccc(C)c1N(C(=O)CCl)C(C)COC (stereo unspecified)
inactive: [1] | [2] | [3] | [4] | [5] | [6] | [7] | [8]

CCC[N+](=O)[O-]
inactive: [1] | [2] | [3] | [4] | [5] | [6] | [7] | [8]

CC(C)OC(=O)Nc1ccccc1
inactive: [1] | [2] | [3] | [4] | [5] | [6] | [7] | [8]

CC(C)C1(C)N=C(c2nc3ccccc3cc2C(=O)O)NC1=O (stereo unspecified)
inactive: [1] | [2] | [3] | [4] | [5] | [6] | [7] | [8] | [9] | [10]

O=NN1CCCCCCC1
inactive: [1] | [2] | [3] | [4] | [5] | [6] | [7] | [8] | [9] | [10]

c1ccc(-c2ccccc2)cc1
inactive: [1] | [2] | [3] | [4] | [5] | [6] | [7] | [8] | [9] | [10]

CC(C)(C)OOC(C)(C)C
inactive: [1] | [2] | [3] | [4] | [5] | [6] | [7] | [8] | [9] | [10]

CN(C)CCO
inactive: [1] | [2] | [3] | [4] | [5] | [6] | [7] | [8] | [9] | [10]

CCNc1nc(NC(C)(C)C)nc(SC)n1
inactive: [1] | [2] | [3] | [4] | [5] | [6] | [7] | [8] | [9] | [10]

COP(N)(=O)SC (stereo unspecified)
inactive: [1] | [2] | [3] | [4] | [5] | [6] | [7] | [8] | [9] | [10]

Nc1ccccc1C(=O)O
inactive: [1] | [2] | [3] | [4] | [5] | [6] | [7] | [8]

c1ccc2c(c1)Oc1ccccc1O2
inactive: [1] | [2] | [3] | [4] | [5] | [6] | [7] | [8] | [9] | [10]

Cc1cccc([N+](=O)[O-])c1
inactive: [1] | [2] | [3] | [4] | [5] | [6] | [7] | [8] | [9]

Clc1ccc(Cl)cc1
inactive: [1] | [2] | [3] | [4] | [5] | [6] | [7] | [8] | [9] | [10]

O=S(=O)(c1ccc(Cl)cc1)c1cc(Cl)c(Cl)cc1Cl
inactive: [1] | [2] | [3] | [4] | [5] | [6] | [7] | [8] | [9]

CON(C)C(=O)Nc1ccc(Cl)c(Cl)c1
inactive: [1] | [2] | [3] | [4] | [5] | [6] | [7] | [8] | [9] | [10]

Cc1cc(-c2cc(C)c(N)c(C)c2)cc(C)c1N
inactive: [1] | [2] | [3] | [4] | [5] | [6] | [7] | [8] | [9]

C=C(C)CCl
inactive: [1] | [2] | [3] | [4] | [5] | [6] | [7] | [8] | [9] | [10]

CCC(C)(CC)c1cc(NC(=O)c2c(OC)cccc2OC)on1
inactive: [1] | [2] | [4] | [5] | [6] | [7] | [8]

CCNc1nc(NC(C)C)nc(SC)n1
inactive: [2] | [3] | [4] | [5] | [6] | [7] | [8]

Nc1ccc(Oc2ccc(N)cc2)cc1
inactive: [1] | [2] | [3] | [4] | [5] | [6] | [7] | [8] | [9] | [10]

Cc1[nH]c(=O)n(C(C)(C)C)c(=O)c1Cl
inactive: [1] | [2] | [4] | [5] | [6] | [7] | [8]

c1cc2c3c(cccc3c1)CC2
inactive: [1] | [2] | [4] | [5] | [6] | [7] | [8] | [9] | [10]

Cc1ccc(N)cc1N
inactive: [1] | [3] | [4] | [5] | [6] | [7] | [9] | [10]

CC(C#N)CCC#N (stereo unspecified)
inactive: [1] | [2] | [4] | [5] | [6] | [7] | [8] | [9] | [10]

CC(C)NC(=O)N1CC(=O)N(c2cc(Cl)cc(Cl)c2)C1=O
inactive: [2] | [3] | [4] | [5] | [6] | [7] | [8]

Nc1ccc(Cc2ccc(N)cc2)cc1
inactive: [1] | [2] | [4] | [5] | [6] | [7] | [8] | [9] | [10]

CC(Oc1ccc(Cl)cc1Cl)C(=O)O (stereo unspecified)
inactive: [1] | [2] | [4] | [5] | [6] | [7] | [8] | [9] | [10]

CC(Br)C(=O)O (stereo unspecified)
inactive: [1] | [2] | [4] | [5] | [6] | [7] | [8] | [9] | [10]

BrCCBr
inactive: [1] | [2] | [4] | [5] | [6] | [7] | [8] | [9] | [10]

CNC(=O)Oc1ccccc1OC(C)C
inactive: [1] | [2] | [4] | [5] | [6] | [7] | [8] | [9] | [10]

CC(C)=C[C@@H]1[C@@H](C(=O)OCc2coc(Cc3ccccc3)c2)C1(C)C
inactive: [1] | [2] | [4] | [5] | [6] | [7] | [8] | [9] | [10]

O=c1[nH]c2ccccc2c(=O)o1
inactive: [1] | [2] | [3] | [4] | [5] | [6] | [7] | [8] | [9] | [10]

CCN(CC)c1ccccc1
inactive: [1] | [2] | [4] | [5] | [6] | [7] | [8] | [9] | [10]

c1ccc(OP(Oc2ccccc2)Oc2ccccc2)cc1
inactive: [1] | [2] | [3] | [4] | [5] | [6] | [7] | [8] | [9] | [10]

Reference: PubChem BioAssay (Tox21)
